The campaign covered roughly 5,500 compounds. About 2,000 (36%) were called active. About 18% were inconclusive and are not listed. No stated cut-off is given here; in the data, active means normalized growth mostly below about 0.91 (no sharp cut-off); inconclusive means no clear call, values can overlap the other calls; inactive means mostly above about 0.92. The list shows a part of the results.
Test: chemical genetic growth profiling, strain panel (AID 1159580);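 further: tested at 20 µM; growth read once vehicle control cultures reached saturation at 30 °C; 1 = growth at the plate median or of vehicle wells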
Details: S. cerevisiae deletion strains, growth OD

Measured: normalized growth

C/C(Cc1nnn(-c2cc(C)on2)n1)=N/OC(=O)Nc1ccc(Cl)cc1
active: locus YHR030C, strain SLT2, stronger effect = lower value 0.733 | locus YJR066W, strain TOR1 (second series), stronger effect = lower value 0.6 | locus YLR113W, strain HOG1, stronger effect = lower value 0.826
inactive: locus YAR019C, strain CDC15, stronger effect = lower value 0.989 | locus YBL105C, strain PKC1, stronger effect = lower value 0.978 | locus YBR135W, strain CKS1, stronger effect = lower value 0.988 | locus YBR136W, strain MEC1, stronger effect = lower value 0.985 | locus YBR160W, strain CDC28, stronger effect = lower value 0.993 | locus YDL017W, strain CDC7, stronger effect = lower value 0.974 | locus YDL028C, strain MPS1, stronger effect = lower value 0.989 | locus YDL101C, strain DUN1, stronger effect = lower value 1 | locus YDL108W, strain KIN28, stronger effect = lower value 0.982 | locus YDL132W, strain cdc53, stronger effect = lower value 0.975 | locus YDL214C, strain PRR2, stronger effect = lower value 0.956 | locus YDR052C, strain DBF4, stronger effect = lower value 0.988 | locus YDR054C, strain cdc34, stronger effect = lower value 0.975 | locus YDR226W, strain ADK1, stronger effect = lower value 0.97 | locus YDR477W, strain SNF1, stronger effect = lower value 0.899 | locus YER123W, strain YCK3, stronger effect = lower value 0.954 | locus YER133W, strain GLC7, stronger effect = lower value 0.95 | locus YFL009W, strain cdc4, stronger effect = lower value 0.98 | locus YFL029C, strain CAK1, stronger effect = lower value 0.992 | locus YFR003C, strain YPI1, stronger effect = lower value 0.979 | locus YFR019W, strain FAB1, stronger effect = lower value 0.989 | locus YFR028C, strain CDC14, stronger effect = lower value 0.975 | locus YGR040W, strain KSS1, stronger effect = lower value 0.941 | locus YGR052W, strain FMP48, stronger effect = lower value 0.971 | locus YGR092W, strain DBF2, stronger effect = lower value 0.877 | locus YHR079C, strain IRE1, stronger effect = lower value 0.754 | locus YHR082C, strain KSP1, stronger effect = lower value 1.05 | locus YHR205W, strain SCH9, stronger effect = lower value 0.787 | locus YIL147C, strain SLN1, stronger effect = lower value 0.973 | locus YJL095W, strain BCK1, stronger effect = lower value 0.793 | locus YJL128C, strain PBS2, stronger effect = lower value 0.921 | locus YJL157C, strain FAR1, stronger effect = lower value 0.956 | locus YJR016C, strain ILV3, stronger effect = lower value 0.977 | locus YJR066W, strain TOR1, stronger effect = lower value 0.992 | locus YKL048C, strain ELM1, stronger effect = lower value 0.994 | locus YKL067W, strain YNK1, stronger effect = lower value 0.946 | locus YKL101W, strain HSL1, stronger effect = lower value 0.929 | locus YKL193C, strain SDS22, stronger effect = lower value 0.977 | locus YKL203C, strain TOR2, stronger effect = lower value 1.03 | locus YLR133W, strain CKI1, stronger effect = lower value 0.96 | locus YLR403W, strain SFP1, stronger effect = lower value 0.933 | locus YML070W, strain DAK1, stronger effect = lower value 0.944 | locus YMR001C, strain CDC5, stronger effect = lower value 0.983 | locus YMR205C, strain PFK2 (second series), stronger effect = lower value 0.936 | locus YMR277W, strain FCP1, stronger effect = lower value 0.978 | locus YNL006W, strain LST8, stronger effect = lower value 0.98 | locus YNL020C, strain ARK1, stronger effect = lower value 0.923 | locus YNL161W, strain CBK1, stronger effect = lower value 0.973 | locus YNL183C, strain NPR1, stronger effect = lower value 0.977 | locus YNL207W, strain RIO2, stronger effect = lower value 0.981 | locus YNL222W, strain SSU72, stronger effect = lower value 0.993 | locus YNL307C, strain MCK1 (second series), stronger effect = lower value 0.907 | locus YOL078W, strain AVO1, stronger effect = lower value 0.986 | locus YOL136C, strain PFK27, stronger effect = lower value 0.946 | locus YOR061W, strain CKA2, stronger effect = lower value 0.988 | locus YOR119C, strain RIO1, stronger effect = lower value 1.01 | locus YOR231W, strain MKK1, stronger effect = lower value 0.954 | locus YOR329C, strain SCD5, stronger effect = lower value 0.982 | locus YPL031C, strain PHO85, stronger effect = lower value 0.924 | locus YPL153C, strain RAD53, stronger effect = lower value 0.953 | locus YPL204W, strain HRR25, stronger effect = lower value 0.954 | locus YPL209C, strain IPL1, stronger effect = lower value 0.985 | locus YPL256C, strain CLN2, stronger effect = lower value 0.86 | locus YPR025C, strain CCL1, stronger effect = lower value 0.991 | locus YPR106W, strain ISR1, stronger effect = lower value 0.98 | locus YPR111W, strain DBF20, stronger effect = lower value 0.975 | strain NNK1, stronger effect = lower value 0.967 | strain TSCII, stronger effect = lower value 0.98

Reference: PubChem BioAssay AID1159580 (chemical genetic matrix, 2015)
